Results on twelve compounds are retold here after PubChem BioAssay (NCI).

Test systems include DU-145 prostate; K-562 leukemia; MALME-3M melanoma; MDA-MB-231 breast; RXF 393 renal; SF-268 CNS; SF-295 CNS; SF-539 CNS; UACC-257 melanoma; M14 melanoma.
What all share (assay): NCI-60 one-dose screen, 48 h (100 = growth as untreated, 0 = no growth, -100 = all killed)
What all share (settings): 10 µM unless noted

Several values for one entry are separate records, joined by “and”; a condition that tells them apart may be missing. Identical values can stand only once. This is part of a sample that, as a whole, favours compounds with a hit. Of some 83,000 tested, about 20% had one in any assay.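 Values shown are percent growth following 48 h exposure of cells in 96-well plates to a single concentration of compound; below 10 was considered active.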 Activity calls are given as the source filed them.

Turning to `O=C1c2cc3c(cc2-c2c1c1ccc(Cl)cc1c(=O)n2CCCn1ccnc1)OCO3`, the growth in the test on DU-145 prostate is -42.2% (active); with K-562 leukemia, 1.87% (active); in the test on MALME-3M melanoma, -24.6% (active); in the test on MDA-MB-231 breast, 46.4% (inactive); with RXF 393 renal it was -36.7% (active); in the test on SF-268 CNS, 8.11% (active). Moreover, the growth in the test on SF-295 CNS is -10.1% (active); with SF-539 CNS, -50.3% (active); in the test on UACC-257 melanoma, -3.1% (active); in the test with M14 melanoma it was -28.6% (active).
For `O=[N+]([O-])c1ccc(S(=O)Cc2ccccc2)c([N+](=O)[O-])c1` (stereo not given), the growth was 79.3% (inactive) and 70.5% (inactive) in the test on DU-145 prostate; 25.9% (inactive) in the test with K-562 leukemia; -61.7% (active) and -33.4% (active) in the test with MALME-3M melanoma; 74.6% (inactive) and 82.1% (inactive) in the test on MDA-MB-231 breast; -36.6% (active) and -28.2% (active) with RXF 393 renal; 86.6% (inactive) and 88.5% (inactive) in the test on SF-268 CNS. For the same compound, the growth in the test with SF-295 CNS was 95.9% (inactive); with SF-539 CNS it was 90.7% (inactive) and 46.3% (inactive); with UACC-257 melanoma, 37% (inactive) and 69.3% (inactive); in the test on M14 melanoma, 55.8% (inactive) and 31.7% (inactive).
As for `O=S(=O)(Nc1cc(Sc2cccc3cccnc23)c(O)c2ccccc12)c1ccc(F)cc1`, the growth in the test with DU-145 prostate was -25.4% (active); in the test with K-562 leukemia it was -20.1% (active); in the test with MALME-3M melanoma it was -14% (active); with MDA-MB-231 breast, 19.6% (inactive); in the test with RXF 393 renal it was -5.08% (active); in the test on SF-268 CNS, 8.15% (active). Also, the growth in the test on SF-295 CNS is 22.1% (inactive); with SF-539 CNS, -15.6% (active); in the test on UACC-257 melanoma, -24.8% (active); with M14 melanoma, -42.8% (active).
On to `Cc1ccc(/C=C(\C#N)c2cc3ccccc3[nH]2)cc1`, for which the growth is 73.1% (inactive) in the test with DU-145 prostate; 13.8% (inactive) with K-562 leukemia; 67.7% (inactive) in the test on MALME-3M melanoma; 35.9% (inactive) in the test with MDA-MB-231 breast; 82.8% (inactive) in the test with RXF 393 renal; 68.1% (inactive) in the test with SF-268 CNS. The growth in the test on SF-295 CNS was 68.2% (inactive); with SF-539 CNS, 57.7% (inactive); in the test on UACC-257 melanoma it was 72.4% (inactive); with M14 melanoma, 31.5% (inactive).
With `CCCCSc1ccc2nc(-c3ccc(OCCCN=C(N)N)cc3)cn2c1`, the growth was 73.4% (inactive) with DU-145 prostate; 32.9% (inactive) with K-562 leukemia; 23.2% (inactive) in the test on MALME-3M melanoma; 51.2% (inactive) in the test on MDA-MB-231 breast; 45.6% (inactive) in the test on RXF 393 renal; 50.9% (inactive) in the test on SF-268 CNS. Moreover, the growth was 52.7% (inactive) with SF-295 CNS, 9.52% (active) in the test on SF-539 CNS, 85.7% (inactive) in the test on UACC-257 melanoma and 72.5% (inactive) in the test on M14 melanoma.
Take `O=C(Nc1ncc(Cc2cccc(C(F)(F)F)c2)s1)c1ccc2c(c1)OCCO2`: the growth with DU-145 prostate was 15.1% (inactive); with K-562 leukemia it was 8.17% (active); in the test on MALME-3M melanoma it was 50.1% (inactive); in the test with MDA-MB-231 breast, 30.2% (inactive); in the test with RXF 393 renal, 19.6% (inactive); in the test on SF-268 CNS, 38.3% (inactive). Also, the growth with SF-295 CNS is 8.97% (active); with SF-539 CNS, -0.654% (active); in the test with UACC-257 melanoma it was 45.5% (inactive); in the test on M14 melanoma, 21.6% (inactive).
As for `CCCCCCCCCCCCCCCCCCOc1cccc(CC(=O)OCC[N+](CC)(CC)CC)c1`, the growth in the test on DU-145 prostate was 73.8% (inactive); with K-562 leukemia, 31.8% (inactive); with MALME-3M melanoma it was 74.1% (inactive); with MDA-MB-231 breast, 41.4% (inactive); in the test on RXF 393 renal it was 8.82% (active); in the test with SF-268 CNS, 61.7% (inactive). Also, the growth with SF-295 CNS was 40.9% (inactive); with SF-539 CNS it was 51.1% (inactive); in the test on UACC-257 melanoma it was 114% (inactive); with M14 melanoma, 42.3% (inactive).
Turning to `O=C(Nc1cc(C(F)(F)F)cc(C(F)(F)F)c1)c1cc(Cl)ccc1O`, the growth in the test with DU-145 prostate was 14.4% (inactive) and 5.91% (active); with K-562 leukemia, 2.85% (active) and 5.08% (active); in the test with MALME-3M melanoma, -38.3% (active) and -37.1% (active); in the test with MDA-MB-231 breast, -11.4% (active) and -22.8% (active); in the test with RXF 393 renal it was -40% (active) and -5.38% (active); with SF-268 CNS, 11.7% (inactive) and -7.95% (active). Moreover, the growth was -63.1% (active) and -66.9% (active) with SF-295 CNS; -31% (active) and -18% (active) in the test on SF-539 CNS; -52.7% (active) and -18.1% (active) with UACC-257 melanoma; -6.08% (active) and -32.7% (active) in the test on M14 melanoma.
In the case of `C#CCOCC1CN(C)C(=O)O1` (stereo not given), the growth in the test with DU-145 prostate is 107% (inactive); in the test with K-562 leukemia it was 101% (inactive); in the test on MALME-3M melanoma it was 110% (inactive); with MDA-MB-231 breast, 110% (inactive); in the test on RXF 393 renal it was 131% (inactive); with SF-268 CNS, 113% (inactive). The growth with SF-295 CNS is 105% (inactive); in the test with SF-539 CNS, 102% (inactive); with UACC-257 melanoma, 104% (inactive); in the test on M14 melanoma, 107% (inactive).
In the case of `OCc1cc(CN2CCCCC2)c(O)c2ncccc12`, the growth was 49.5% (inactive) with DU-145 prostate; 55.5% (inactive) with K-562 leukemia; 62.8% (inactive) in the test with MALME-3M melanoma; 49.5% (inactive) with MDA-MB-231 breast; 73.8% (inactive) in the test with RXF 393 renal; 48.2% (inactive) with SF-268 CNS. The growth is 60.6% (inactive) in the test with SF-295 CNS, 54% (inactive) in the test on SF-539 CNS, 77.8% (inactive) in the test on UACC-257 melanoma and 36.2% (inactive) with M14 melanoma.
As for `Nc1ccccc1SC(CC(=O)c1ccccc1)c1ccc([N+](=O)[O-])cc1` (stereo not given), the growth with DU-145 prostate was 110% (inactive) and 88% (inactive); with K-562 leukemia it was 68.8% (inactive) and 13.2% (inactive); in the test with MALME-3M melanoma, 112% (inactive) and 74.5% (inactive); in the test on MDA-MB-231 breast, 84.1% (inactive) and 85.2% (inactive); in the test on RXF 393 renal, 102% (inactive) and 91.2% (inactive); in the test with SF-268 CNS it was 98.7% (inactive) and 82.1% (inactive). Further, the growth is 90.2% (inactive) and 85.2% (inactive) in the test on SF-295 CNS; 107% (inactive) and 105% (inactive) with SF-539 CNS; 107% (inactive) and 86.7% (inactive) with UACC-257 melanoma; 108% (inactive) and 85.8% (inactive) in the test with M14 melanoma.
On to `Clc1ccc(CNc2ccc3nc(CCC4CCCCC4)[nH]c3c2)cc1`, for which the growth is 83.5% (inactive) in the test on DU-145 prostate; 6.84% (active) in the test on K-562 leukemia; 31.4% (inactive) in the test with MALME-3M melanoma; 62.8% (inactive) in the test with MDA-MB-231 breast; 52% (inactive) with RXF 393 renal; 79% (inactive) with SF-268 CNS. The growth is 73.4% (inactive) with SF-295 CNS, 69.6% (inactive) in the test on SF-539 CNS, 71.4% (inactive) in the test with UACC-257 melanoma and 45% (inactive) with M14 melanoma.
